# Laboratory results taken from the supplement of paper PMC7156485.
# ± gives the standard deviation of the averaged measurements.
# System: TDF
# Assay: cell number relative to DMSO (% of DMSO); higher = more cells (less growth inhibition / toxicity)
# Settings: concentration: 10 µM; 24 h
# In short: (§1)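 H1.0 nuclear intensity or cell number is expressed as percent of the plate control, with the median of replicates taken. HCC1569 and TDF cells were treated with compounds at 10 µM for 24 h at 37 °C, in triplicate, then fixed and immunostained for H1.0 with DAPI as a nuclear stain. HCC1569 values were smoothed to correct for positional effects.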
# 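Throughout, for H1.0 immunofluorescence intensity relative to DMSO: TDF is a line of transformed human dermal fibroblasts of mesenchymal origin.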
# 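Throughout, for cell number relative to DMSO: TDF denotes transformed human dermal fibroblasts of mesenchymal origin.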
row,SMILES,cell number
1,NNC(=O)c1ccncc1 [Isoniazid],104
2,NC(N)=Nc1nc(CSCCC(N)=NS(N)(=O)=O)cs1,110
3,O=C1OC(C(O)CO)C(O)=C1O (configuration not stated) [Ascorbic acid],103
4,CC(C)c1cc(C(C)C)c(-c2csc(N(CCN(C)C)Cc3cccnc3)n2)c(C(C)C)c1,55.2
5,COC(=O)C1C(O)CCC2CN3CCc4c([nH]c5ccccc45)C3CC21.Cl (configuration not stated),107 ± 3.6
6,CCCCCCC=CCCCCCCCCCC(=O)O [11(E)-Octadecenoic acid],99.5
7,CCC(C)C(=O)OC1CC(O)C=C2C=CC(C)C(CCC3CC(O)CC(=O)O3)C21 (configuration not stated) [Pravastatin Lactone],109
8,NC(=O)CC[C@H](N)C(=O)O [L-Glutamine],112
9,CCCCCCC=CCCCCCCCCC(=O)O [10(E)-Heptadecenoic acid],95.4
10,CC(C=CC1=C(C)CCCC1(C)C)=CC=CC(C)=CC(=O)Nc1ccc(O)cc1 [4-Hydroxyphenylretinamide],112
11,COc1cc2nccc(Oc3ccc(NC(=O)Nc4ccc(F)cc4F)c(F)c3)c2cc1OC,59.9
12,O=C(COc1ccc(C(=O)c2ccccc2)cc1)NC1CCN(Cc2ccccc2)CC1 [2-(4-benzoylphenoxy)-N-(1-benzyl-4-piperidinyl)acetamide],78.3
13,CCCCCCCCC=CCCCCCCCCCCCCC(=O)O [14(E)-Tricosenoic acid],98.1
14,O=C(O)c1cc(-c2ccc(F)cc2F)ccc1O [Diflunisal],100
15,CC1(C)CCC(NC(=O)C(N)CCC(=O)O)CC1 (configuration not stated),111
16,NC(=O)c1noc([C@H](CCCC2CCCCC2)CC(=O)NO)n1,95.6
17,CC(=O)Oc1ccccc1C(=O)O [Acetylsalicylic Acid],99
18,Cl.Cl.OCCN1CCN(CCCN2c3ccccc3Sc3ccc(C(F)(F)F)cc32)CC1 [Fluphenazine.2HCl],107
19,Cl.O[C@H](c1cc(C(F)(F)F)nc2c(C(F)(F)F)cccc12)[C@@H]1CCCCN1,56.7
20,CCCN(CCc1ccccc1)C1CCc2c(O)cccc2C1 (configuration not stated) [2-(N-Phenethyl-N-propyl)amino-5-hydroxytetralin],96.6
21,Ic1cccc(CSc2nnc(-c3ccncc3)o2)c1 [GSK-3b Inhibitor II],106
22,"Nc1cc(=O)nc(N)[nH]1 [2,6-Diamino-4-pyrimidinone]",104
23,O=C1CCc2ccc(OCCCCN3CCN(c4cccc(Cl)c4Cl)CC3)cc2N1 [Aripiprazole],97
24,Cc1cn(-c2cc(NC(=O)c3ccc(C)c(Nc4nccc(-c5cccnc5)n4)c3)cc(C(F)(F)F)c2)cn1 [Nilotinib],73.5
25,COCCCCC(=NOCCN)c1ccc(C(F)(F)F)cc1.O=C(O)C=CC(=O)O [Fluvoxamine maleate],97.1
26,"Cl.Cl.Cl.NCCC1CCCC(CCN)N1 (configuration not stated) [MDL 26,630 trihydrochloride]",105
27,"CC(C)CCC[C@@H](C)[C@H]1CC[C@H]2[C@@H]3CC(=O)[C@H]4C[C@@H](O)CC[C@]4(C)[C@H]3CC[C@]12C [(3beta,5alpha)-3-hydroxycholestan-6-one]",92.5

# System: TDF
# Assay: H1.0 immunofluorescence intensity relative to DMSO (% of DMSO); higher = stronger H1.0 induction, active = 120 or more
# Settings: concentration: 10 µM; 24 h
# In short: as §1
row,SMILES,H1.0 immunofluorescence intensity
1,"CN(Cc1cnc2nc(N)nc(N)c2n1)c1ccc(C(=O)NC(CCC(=O)O)C(=O)O)cc1 (single isomer, unassigned; (-)) [(-)Amethopterin]",106 (inactive)
2,CN1c2cc3c(cc2N=C(c2ccc(C(=O)O)cc2)c2ccccc21)C(C)(C)CCC3(C)C,93.8 (inactive)
3,CC(C)(Sc1ccc(CCN(CCCCC2CCCCC2)C(=O)NC2CCCCC2)cc1)C(=O)O,95.7 (inactive)
4,CC(C=CC1=C(C)CCCC1(C)C)=CC=CC(C)=CC(=O)O [Retinoic acid],95.8 (inactive)
5,CCOC(=O)c1cnc2c(cnn2CC)c1NN=C(C)C [Etazolate],95.6 (inactive)
6,CS(=O)(=O)Nc1ccc(-c2coc3cc(OCc4cccc(C(=O)O)c4)ccc3c2=O)cc1,90.9 (inactive)
7,O=P(O)(O)C(O)(Cc1cccnc1)P(=O)(O)O [Risedronic acid],100 (inactive)
8,Clc1ccc(CON=C(Cn2ccnc2)c2ccc(Cl)cc2Cl)c(Cl)c1 [Oxiconazole],98.4 (inactive)
9,COc1cc(Cc2cnc(N)nc2N)cc(OC)c1OC [Trimethoprim],106 (inactive)
10,COc1c(O)cc(O)c2c(=O)cc(-c3ccccc3)oc12 [Wogonin],91.2 (inactive)
11,O=C(O)CCCC=CCC1C(O)CC(O)C1C=CC(O)COc1cccc(C(F)(F)F)c1 (configuration not stated) [Fluprostenol],92.2 (inactive)
12,CCCCCCC(O)CC=CCCCCCCCC(=O)O (configuration not stated) [Ricinoleic acid],97.7 (inactive)
13,"CCN1C(=CC(C)=O)Sc2ccc(OC)cc21 [Cdc2-Like Kinase Inhibitor, TG003]",89.5 (inactive)
14,NNC(=O)c1ccncc1 [Isoniazid],89.6 (inactive)
15,NC(N)=Nc1nc(CSCCC(N)=NS(N)(=O)=O)cs1,91.1 (inactive)
16,O=C1OC(C(O)CO)C(O)=C1O (configuration not stated) [Ascorbic acid],94 (inactive)
17,CC(C)c1cc(C(C)C)c(-c2csc(N(CCN(C)C)Cc3cccnc3)n2)c(C(C)C)c1,146 (active)
18,COC(=O)C1C(O)CCC2CN3CCc4c([nH]c5ccccc45)C3CC21.Cl (configuration not stated),91.2 (inactive)
19,CCCCCCC=CCCCCCCCCCC(=O)O [11(E)-Octadecenoic acid],105 (inactive)
20,CCC(C)C(=O)OC1CC(O)C=C2C=CC(C)C(CCC3CC(O)CC(=O)O3)C21 (configuration not stated) [Pravastatin Lactone],91.6 (inactive)

row,SMILES,H1.0 immunofluorescence intensity
1,NC(=O)CC[C@H](N)C(=O)O [L-Glutamine],91.4 (inactive)
2,CCCCCCC=CCCCCCCCCC(=O)O [10(E)-Heptadecenoic acid],98.4 (inactive)
3,CC(C=CC1=C(C)CCCC1(C)C)=CC=CC(C)=CC(=O)Nc1ccc(O)cc1 [4-Hydroxyphenylretinamide],95.7 (inactive)
4,COc1cc2nccc(Oc3ccc(NC(=O)Nc4ccc(F)cc4F)c(F)c3)c2cc1OC,103 (inactive)
5,O=C(COc1ccc(C(=O)c2ccccc2)cc1)NC1CCN(Cc2ccccc2)CC1 [2-(4-benzoylphenoxy)-N-(1-benzyl-4-piperidinyl)acetamide],118 (inactive)
6,CCCCCCCCC=CCCCCCCCCCCCCC(=O)O [14(E)-Tricosenoic acid],93.3 (inactive)
7,O=C(O)c1cc(-c2ccc(F)cc2F)ccc1O [Diflunisal],96.1 (inactive)
8,CC1(C)CCC(NC(=O)C(N)CCC(=O)O)CC1 (configuration not stated),85.3 (inactive)
9,NC(=O)c1noc([C@H](CCCC2CCCCC2)CC(=O)NO)n1,99.6 (inactive)
10,CC(=O)Oc1ccccc1C(=O)O [Acetylsalicylic Acid],96.1 (inactive)
11,Cl.Cl.OCCN1CCN(CCCN2c3ccccc3Sc3ccc(C(F)(F)F)cc32)CC1 [Fluphenazine.2HCl],101 (inactive)
12,Cl.O[C@H](c1cc(C(F)(F)F)nc2c(C(F)(F)F)cccc12)[C@@H]1CCCCN1,131 (active)
13,CCCN(CCc1ccccc1)C1CCc2c(O)cccc2C1 (configuration not stated) [2-(N-Phenethyl-N-propyl)amino-5-hydroxytetralin],89.4 (inactive)
14,Ic1cccc(CSc2nnc(-c3ccncc3)o2)c1 [GSK-3b Inhibitor II],102 (inactive)
15,"Nc1cc(=O)nc(N)[nH]1 [2,6-Diamino-4-pyrimidinone]",93.6 (inactive)
16,O=C1CCc2ccc(OCCCCN3CCN(c4cccc(Cl)c4Cl)CC3)cc2N1 [Aripiprazole],96.2 (inactive)
17,Cc1cn(-c2cc(NC(=O)c3ccc(C)c(Nc4nccc(-c5cccnc5)n4)c3)cc(C(F)(F)F)c2)cn1 [Nilotinib],101 (inactive)
18,COCCCCC(=NOCCN)c1ccc(C(F)(F)F)cc1.O=C(O)C=CC(=O)O [Fluvoxamine maleate],95.3 (inactive)
19,"Cl.Cl.Cl.NCCC1CCCC(CCN)N1 (configuration not stated) [MDL 26,630 trihydrochloride]",93.7 (inactive)
20,"CC(C)CCC[C@@H](C)[C@H]1CC[C@H]2[C@@H]3CC(=O)[C@H]4C[C@@H](O)CC[C@]4(C)[C@H]3CC[C@]12C [(3beta,5alpha)-3-hydroxycholestan-6-one]",98.5 (inactive)
